# Test results reported in PubChem BioAssay (NCATS).
# Several values for one entry are separate records, joined by “and”; a condition that tells them apart may be missing. Equal values may be shown once. Inconclusive results are not listed. Where a call stands in place of a potency, no number is given. Activity calls are given as the source filed them. Unless noted, calls follow the shape of the dose curve; as a rule, active = well fitted curve in the direction sought with a large enough effect; inconclusive = small, poorly fitted or top-dose-only effect, or another doubt; inactive = no such curve, though single readings can be large; an effect the other way counts as inactive or inconclusive.
# Key:
# [1] = target: Cytochrome P450 1A2 (Homo sapiens) (UniProt P05177); test: p450-cyp1a2 (AID 410; calls by dose curve; also: potency is read from the fitted curve at half-maximal effect)
# Cytochrome P450 1A2 (Homo sapiens), sequence (P05177 whole entry, looked up): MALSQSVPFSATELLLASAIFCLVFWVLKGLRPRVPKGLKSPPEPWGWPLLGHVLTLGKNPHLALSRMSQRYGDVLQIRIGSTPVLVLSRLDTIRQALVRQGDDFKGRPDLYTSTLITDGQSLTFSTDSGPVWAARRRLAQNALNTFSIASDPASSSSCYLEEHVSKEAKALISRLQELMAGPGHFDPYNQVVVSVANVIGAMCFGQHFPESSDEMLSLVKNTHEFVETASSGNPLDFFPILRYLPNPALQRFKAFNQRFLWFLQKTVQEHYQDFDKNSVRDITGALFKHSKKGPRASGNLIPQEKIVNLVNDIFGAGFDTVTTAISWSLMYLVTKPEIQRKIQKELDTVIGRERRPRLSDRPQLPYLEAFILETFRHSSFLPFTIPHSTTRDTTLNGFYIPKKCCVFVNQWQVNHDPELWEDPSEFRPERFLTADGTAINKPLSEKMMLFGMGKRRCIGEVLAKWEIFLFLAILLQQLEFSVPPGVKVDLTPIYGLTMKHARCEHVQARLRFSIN
# Outline: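 Human CYP1A2 (20nM) demethylated Luciferin-ME at its Km (100uM) in 100mM KPO4. After 10 min compound preincubation, NADPH regeneration ran the reaction 60 min at room temperature. Luciferin was read by luminescence, normalized to 57 uM furafylline.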
# [2] = NFAT Signaling Pathway (AID 444; active = well fitted curve in either direction with a large enough effect, not every such curve was filed as active;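 also: carbachol stimulus at about its EC50 of 1 µM final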); conditions: Jurkat NFAT-bla M1, carbachol, beta-lactamase ratio, 5 h; at 38 µM (top of the series)
# Outline: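 Jurkat cells with NFAT-driven β-lactamase reporter and co-expressed M1 receptor, stimulated with carbachol (final 1 uM, ~EC50), compound titration, 5 h at 37 °C. CCF4 loaded 1 h at RT; 460/530 nm ratio gave %activity and AC50.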
# [3] = target: Glucocorticoid receptor (Homo sapiens) (UniProt P04150); test: GR-GFP Redistribution (AID 450;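 active = compounds whose dose series gives a full or clear partial fitted curve of increased nuclear translocation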; also: potency is read from the fitted curve at half-maximal effect); conditions: U2OS GR-GFP nuclear translocation, laser cytometry, 2 h
# Glucocorticoid receptor (Homo sapiens), sequence (P04150 whole entry, looked up, the tested form may be a part): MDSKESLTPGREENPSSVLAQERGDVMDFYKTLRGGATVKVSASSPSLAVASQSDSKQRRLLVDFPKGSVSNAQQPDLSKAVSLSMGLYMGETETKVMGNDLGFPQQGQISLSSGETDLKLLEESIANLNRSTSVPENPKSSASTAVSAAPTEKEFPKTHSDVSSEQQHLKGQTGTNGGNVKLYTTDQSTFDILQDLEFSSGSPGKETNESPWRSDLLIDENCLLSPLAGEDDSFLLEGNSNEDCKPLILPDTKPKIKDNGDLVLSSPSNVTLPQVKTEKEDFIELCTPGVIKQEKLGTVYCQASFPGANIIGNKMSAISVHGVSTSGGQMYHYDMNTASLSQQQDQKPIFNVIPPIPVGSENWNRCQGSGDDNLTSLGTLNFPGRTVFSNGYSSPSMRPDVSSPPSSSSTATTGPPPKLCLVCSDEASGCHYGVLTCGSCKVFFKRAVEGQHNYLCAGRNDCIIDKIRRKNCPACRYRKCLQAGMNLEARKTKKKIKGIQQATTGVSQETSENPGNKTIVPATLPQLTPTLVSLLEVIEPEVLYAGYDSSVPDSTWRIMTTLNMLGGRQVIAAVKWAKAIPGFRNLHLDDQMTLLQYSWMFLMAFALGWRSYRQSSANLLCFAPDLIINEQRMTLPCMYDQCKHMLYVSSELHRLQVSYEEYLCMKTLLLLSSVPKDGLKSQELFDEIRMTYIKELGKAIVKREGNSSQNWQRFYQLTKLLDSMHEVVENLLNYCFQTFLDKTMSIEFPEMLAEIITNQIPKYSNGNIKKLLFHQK
# [4] = target: Glucocorticoid receptor (Homo sapiens) (UniProt P04150); test: GR-EFC Redistribution (AID 451; calls by dose curve; also: potency is read from the fitted curve at half-maximal effect); conditions: CHO-K1 GR-EFC translocation, beta-gal luminescence, 2 h
# Outline: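 CHO-K1 cells expressing nuclear EA and GR-ED fragments of b-gal; compounds titrated up to 46 uM final, 2 h at 37 C. GR nuclear translocation read as complemented b-gal luminescence after 1 h RT detection.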
# [5] = target: Mitogen-activated protein kinase 10 (Mus musculus) (UniProt Q61831); test: JNK3 AlphaScreen Assay (AID 530; active = well fitted curve in either direction with a large enough effect, not every such curve was filed as active;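 also: kinase came from lysate of stimulated human HepG2 cells; potency is read from the fitted curve at half-maximal effect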)
# Outline: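 qHTS format: compounds tested as titrations against IL-1beta/TNF-alpha-activated HepG2 lysate JNK3 with biotin-GST-cJun substrate and 10 uM ATP at room temperature. Loss of anti-phospho-cJun AlphaScreen signal indicates inhibition.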
# [6] = target: 3',5'-cyclic-AMP phosphodiesterase 4B (Homo sapiens) (UniProt Q07343); test: qHTS Assay for Inhibitors of PDE-IV (AID 607; active = well fitted activation curve with a large enough effect in the main read-out, with a control signal flat, not every such curve was filed as active)
# 3',5'-cyclic-AMP phosphodiesterase 4B (Homo sapiens), sequence (Q07343 whole entry, looked up): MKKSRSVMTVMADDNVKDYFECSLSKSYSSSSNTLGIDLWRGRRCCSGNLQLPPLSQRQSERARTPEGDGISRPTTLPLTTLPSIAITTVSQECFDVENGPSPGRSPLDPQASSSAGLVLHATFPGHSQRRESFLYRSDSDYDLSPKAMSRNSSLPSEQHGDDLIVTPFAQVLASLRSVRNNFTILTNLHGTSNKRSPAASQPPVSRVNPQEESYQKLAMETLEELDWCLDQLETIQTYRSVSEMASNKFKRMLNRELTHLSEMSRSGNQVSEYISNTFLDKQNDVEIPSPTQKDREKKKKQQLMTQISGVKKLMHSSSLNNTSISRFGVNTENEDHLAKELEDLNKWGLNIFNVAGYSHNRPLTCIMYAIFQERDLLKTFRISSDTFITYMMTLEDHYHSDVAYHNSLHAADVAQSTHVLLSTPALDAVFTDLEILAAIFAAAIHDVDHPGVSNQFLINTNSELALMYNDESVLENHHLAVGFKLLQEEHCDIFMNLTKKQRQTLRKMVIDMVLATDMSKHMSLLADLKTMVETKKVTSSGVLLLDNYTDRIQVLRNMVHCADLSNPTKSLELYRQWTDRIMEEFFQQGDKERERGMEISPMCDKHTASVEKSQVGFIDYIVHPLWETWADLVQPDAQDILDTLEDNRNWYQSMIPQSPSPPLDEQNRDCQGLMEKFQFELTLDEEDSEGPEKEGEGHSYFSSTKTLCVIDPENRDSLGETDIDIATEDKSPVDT
# Outline: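 HEK293 ACTOne cells with CNG channel (1000/well), endogenous PDE4; membrane potential dye, compounds up to 22.9 uM final. Fluorescence Ex 535/Em 590; RO 20-1724 (100 uM final) as reference.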
# [7] = target: Guanine nucleotide-binding protein G(i) subunit alpha-1 (Homo sapiens) (UniProt P63096); test: qHTS Assay for Inhibitors of RGS12 GoLoco Motif Activity (Green Fluorophore) (AID 879);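 also: negative values mean loss of peptide binding seen as reduced polarization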
# Outline: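 Fluorescence polarization assay: 50 nM Gαi1 with 10 nM FITC-labeled RGS12 GoLoco peptide in 10 mM Tris pH 7.5, 150 mM NaCl, 0.1 mM GDP, 0.05% NP40, 10 min at room temperature with compound.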
# [8] = target: Cytochrome P450 2C9 (Homo sapiens) (UniProt P11712); test: qHTS Assay for Inhibitors and Substrates of Cytochrome P450 2C9 (AID 883); also: nearly all actives have a fitted effect of over 60% in size
# Cytochrome P450 2C9 (Homo sapiens), sequence (P11712 whole entry, looked up): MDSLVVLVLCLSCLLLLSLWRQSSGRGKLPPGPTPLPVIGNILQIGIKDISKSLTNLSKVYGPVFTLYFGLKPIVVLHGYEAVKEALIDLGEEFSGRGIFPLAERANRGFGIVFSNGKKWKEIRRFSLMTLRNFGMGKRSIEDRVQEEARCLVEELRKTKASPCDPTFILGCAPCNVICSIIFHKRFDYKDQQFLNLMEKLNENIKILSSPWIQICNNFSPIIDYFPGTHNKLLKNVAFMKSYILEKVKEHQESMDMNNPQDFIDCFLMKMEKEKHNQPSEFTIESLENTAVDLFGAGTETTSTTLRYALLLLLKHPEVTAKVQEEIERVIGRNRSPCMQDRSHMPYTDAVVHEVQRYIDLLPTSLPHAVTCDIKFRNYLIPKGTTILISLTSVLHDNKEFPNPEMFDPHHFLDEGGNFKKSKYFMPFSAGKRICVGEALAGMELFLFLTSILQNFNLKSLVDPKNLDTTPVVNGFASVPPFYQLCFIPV
# Outline: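 Signal: luciferase luminescence reporting luciferin produced by CYP2C9. Conditions: 10nM enzyme, Luciferin-H 100uM at KM, 25mM KPO4, 37C, 60 min NADPH-driven reaction. Reference: 57uM sulphaphenazole as 100% inhibition.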
# [9] = target: Cytochrome P450 3A4 (Homo sapiens) (UniProt P08684); test: qHTS Assay for Activators of Cytochrome P450 3A4 (AID 885); also: nearly all actives have a fitted effect of over 65% in size
# Cytochrome P450 3A4 (Homo sapiens), sequence (P08684 whole entry, looked up): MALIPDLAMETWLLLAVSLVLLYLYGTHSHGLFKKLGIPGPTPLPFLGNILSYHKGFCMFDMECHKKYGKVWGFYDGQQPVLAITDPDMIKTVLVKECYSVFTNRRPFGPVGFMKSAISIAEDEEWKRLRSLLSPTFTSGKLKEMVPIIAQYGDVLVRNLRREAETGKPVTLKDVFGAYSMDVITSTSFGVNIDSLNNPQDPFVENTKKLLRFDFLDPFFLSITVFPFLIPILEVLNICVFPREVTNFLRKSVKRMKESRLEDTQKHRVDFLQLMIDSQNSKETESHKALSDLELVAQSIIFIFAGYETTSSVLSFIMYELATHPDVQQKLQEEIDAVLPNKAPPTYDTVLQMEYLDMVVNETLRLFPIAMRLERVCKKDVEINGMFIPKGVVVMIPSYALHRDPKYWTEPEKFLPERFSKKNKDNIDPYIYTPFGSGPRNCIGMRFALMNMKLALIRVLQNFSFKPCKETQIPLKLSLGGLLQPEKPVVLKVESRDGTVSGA
# Outline: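 Human CYP3A4 (20 nM) with Luciferin-PPXE at 25 uM (its KM) in 200 mM KPO4; 10 min compound preincubation, then NADPH regeneration and 60 min reaction at RT. Luciferin read by luminescence; normalized to 57 uM ketoconazole full inhibition.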
# [10] = target: Cytochrome P450 2D6 (Homo sapiens) (UniProt P10635); test: qHTS Assay for Inhibitors and Substrates of Cytochrome P450 2D6 (AID 891);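 also: luciferin methyl ether substrate demethylated by CYP2D6 with NADPH regeneration; nearly all actives have a fitted effect of over 60% in size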
# Outline: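 Human CYP2D6 (5 nM) with 30 uM Luciferin-ME EGE (at Km) in 100 mM KPO4, compound preincubated 10 min, then NADPH regeneration system for 60 min at room temperature. Luciferin read by luminescence; normalized to 1.43 uM quinidine.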
# [11] = qHTS Assay for Identification of Small Molecule Agonists for Thrombopoietin (TPO) Signaling Pathway (AID 917)
# Outline: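 Luminescence from a Glycoprotein IIb promoter–driven luciferase reporter served as read-out in murine Ba/F3 cells carrying the human TPO receptor. Cells, deprived of IL-3 overnight, received compounds with 26 pM TPO and were incubated 24 hrs at 37 C.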
# [12] = target: Pyruvate kinase PKM (Homo sapiens) (UniProt P14618); test: qHTS Assay for Activators of Human Muscle Pyruvate Kinase (AID 954; active = well fitted curve in the direction sought with a large enough effect, not every such curve was filed as active)
# Pyruvate kinase PKM (Homo sapiens), sequence (P14618 whole entry, looked up): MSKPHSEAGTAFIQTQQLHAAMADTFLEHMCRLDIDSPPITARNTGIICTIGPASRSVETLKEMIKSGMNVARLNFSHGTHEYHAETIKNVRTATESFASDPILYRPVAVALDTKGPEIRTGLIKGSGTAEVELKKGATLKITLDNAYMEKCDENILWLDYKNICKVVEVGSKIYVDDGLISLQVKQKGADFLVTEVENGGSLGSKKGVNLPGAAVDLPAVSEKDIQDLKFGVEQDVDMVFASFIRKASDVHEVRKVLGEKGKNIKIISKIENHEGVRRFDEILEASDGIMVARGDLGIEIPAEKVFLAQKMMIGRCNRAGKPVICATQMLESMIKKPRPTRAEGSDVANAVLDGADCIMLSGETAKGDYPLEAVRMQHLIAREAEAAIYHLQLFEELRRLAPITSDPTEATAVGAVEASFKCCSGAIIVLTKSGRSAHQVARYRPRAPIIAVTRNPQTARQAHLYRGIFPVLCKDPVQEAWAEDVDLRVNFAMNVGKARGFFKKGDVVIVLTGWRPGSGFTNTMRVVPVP
# Outline: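 Purified human PKM2 (0.1 nM) with 0.5 mM PEP (Km) and 0.1 mM ADP in 50 mM imidazole pH 7.2, KCl, MgCl2, 1 h at room temperature; ATP formed read by coupled luciferase luminescence. Normalized to no-enzyme/110 uM thiadiazolimine inhibition; 0.3 nM enzyme column for activation.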
# [13] = target: Pyruvate kinase PKM (Homo sapiens) (UniProt P14618); test: qHTS Assay for Inhibitors of Human Muscle Pyruvate Kinase (AID 958); conditions: purified human PKM enzyme activity
# Outline: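 Human PKM2 activity is measured as ATP generation, detected by luciferase-coupled luminescence. The enzyme (0.1 nM) acts on 0.5 mM PEP and 0.1 mM ADP for 1 h at ambient temperature; data are normalized to uninhibited and full-inhibition wells.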
# [14] = target: Pyruvate kinase (Leishmania mexicana) (UniProt Q27686); test: qHTS Validation Assay for Activators of Leishmania Mexicana Pyruvate Kinase (AID 959)
# Pyruvate kinase (Leishmania mexicana), sequence (Q27686 2-499 E452W): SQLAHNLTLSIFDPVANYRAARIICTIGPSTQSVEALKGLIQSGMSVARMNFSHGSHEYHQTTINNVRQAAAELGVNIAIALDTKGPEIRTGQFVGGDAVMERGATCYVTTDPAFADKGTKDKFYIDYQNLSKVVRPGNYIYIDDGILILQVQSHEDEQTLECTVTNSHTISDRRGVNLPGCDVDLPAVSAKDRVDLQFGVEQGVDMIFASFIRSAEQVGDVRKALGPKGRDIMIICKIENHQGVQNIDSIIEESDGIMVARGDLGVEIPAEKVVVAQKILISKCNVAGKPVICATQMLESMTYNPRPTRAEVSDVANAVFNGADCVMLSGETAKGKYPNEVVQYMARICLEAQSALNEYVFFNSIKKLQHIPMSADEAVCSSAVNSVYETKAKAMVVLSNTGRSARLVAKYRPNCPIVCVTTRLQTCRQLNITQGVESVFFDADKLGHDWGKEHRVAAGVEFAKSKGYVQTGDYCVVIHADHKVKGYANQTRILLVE
# Outline: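 Eight-point qHTS titrations in triplicate, data normalized to DMSO neutral control. Reaction: 0.2 nM LmPYK E451W mutant, 0.5 mM PEP, 0.1 mM ADP, 7 mM MgCl2, pH 7.2, one hour at room temperature; luminescent ATP detection.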
# [15] = target: Alpha-galactosidase A (Homo sapiens) (UniProt P06280); test: Counterscreen for Glucocerebrosidase Inhibitors: qHTS Assay for Human alpha-Galactosidase at pH 4.5 (AID 992)
# Alpha-galactosidase A (Homo sapiens), sequence (P06280 whole entry, looked up): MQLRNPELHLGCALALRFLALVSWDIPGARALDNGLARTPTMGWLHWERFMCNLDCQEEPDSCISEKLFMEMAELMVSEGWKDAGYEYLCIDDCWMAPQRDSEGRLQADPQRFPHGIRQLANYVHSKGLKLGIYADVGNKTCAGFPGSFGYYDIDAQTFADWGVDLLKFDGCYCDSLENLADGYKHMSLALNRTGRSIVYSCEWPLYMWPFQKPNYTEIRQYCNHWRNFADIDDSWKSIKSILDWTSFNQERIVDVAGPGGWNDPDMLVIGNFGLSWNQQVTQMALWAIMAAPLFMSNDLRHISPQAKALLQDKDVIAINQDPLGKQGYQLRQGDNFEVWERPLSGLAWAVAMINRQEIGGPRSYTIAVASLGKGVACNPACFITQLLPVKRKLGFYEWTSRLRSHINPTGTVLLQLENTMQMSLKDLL
# Outline: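 Human enzyme (2 nM) with 80 uM 4-methylumbelliferyl alpha-D-galactopyranoside in 50 mM citric acid, 0.005% Tween-20, pH 4.5, 20 min at room temperature. Compounds 0.7 nM–77 uM; fluorescence Ex 365/Em 440 after pH 10 stop; AC50 from Hill fits.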
# [16] = target: alpha-glucosidase (Oryza sativa, rice) (UniProt Q653V4); test: Counterscreen for Glucocerebrosidase Inhibitors: qHTS Assay for Rice alpha-Glucosidase at pH 5.0 (AID 997)
# Outline: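 Rice alpha-glucosidase (4 nM final) with 400 uM 4-methylumbelliferyl-alpha-D-glucopyranoside in citrate buffer pH 5.0, 20 min at room temperature, stopped at pH 10; fluorescence 365/440 nm, compounds 0.7 nM–77 uM, AC50 from Hill fits.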
# [17] = qHTS Assay for Lipid Storage Modulators (AID 1519; calls by dose curve); conditions: Drosophila S3 cells, BODIPY lipid droplet/cell ratio, laser cytometry, cells loaded with oleic acid
# Outline: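 Cells seeded at 5,000 per well were treated with compounds over a concentration series and loaded with oleic acid (400 uM, as added). Lipid droplet fluorescence (488 nm excitation, 500-530 nm channel) was read by laser-scanning cytometry and normalized to 20 uM Triacsin C.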
# [18] = target: DNA repair nuclease/redox regulator APEX1 (Homo sapiens) (UniProt P27695); test: qHTS Validation Assay for Inhibitors of the Human Apurinic/apyrimidinic Endonuclease 1 (APE1) (AID 1705;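 also: TAMRA fluorescence gain over two minutes as APE1 cuts a quenched THF abasic duplex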)
# DNA repair nuclease/redox regulator APEX1 (Homo sapiens), sequence (P27695 whole entry, looked up): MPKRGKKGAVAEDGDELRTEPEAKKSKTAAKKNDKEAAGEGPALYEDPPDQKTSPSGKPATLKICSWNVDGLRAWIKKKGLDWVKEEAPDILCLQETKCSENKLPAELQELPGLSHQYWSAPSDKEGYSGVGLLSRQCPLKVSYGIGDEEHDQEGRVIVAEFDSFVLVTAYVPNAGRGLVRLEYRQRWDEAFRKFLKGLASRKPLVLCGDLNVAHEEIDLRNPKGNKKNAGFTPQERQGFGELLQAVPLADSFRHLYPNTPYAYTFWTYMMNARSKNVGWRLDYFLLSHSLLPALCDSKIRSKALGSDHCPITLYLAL
# Outline: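 qHTS, 1536-well. APE1 + cpd 15 min RT → 50 nM TAMRA/BHQ-2 THF-abasic dsDNA substrate → kinetic fluorescence, 3 reads/60 s; delta(read3−read1) = reaction progress. No-enzyme buffer = negative control.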
# [19] = Counterscreen for APE1 Inhibitors: Fluorescent Dye Displacement Validation Assay (AID 1707)
# Outline: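 Thiazole Orange (250 nM) bound to 50 nM TAMRA-labelled dsDNA with tetrahydrofuran abasic site; displacement by DNA-binding compounds lowers fluorescence. Buffer 50 mM Tris-HCl pH 7.5, 50 mM NaCl, 2 mM MgCl2, 0.01% Tween-20; endpoint read at 480/540 nm.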
compound,measurement,setting,value
N#C/C(=C\c1ccc(O)c(O)c1)C(=O)Nc1ccccc1,Potency,[1],2 µM (active) and 501 nM (active)
same,"activity change, negative = inhibition",[2],6.23% (inactive)
same,Potency,[3],> 46 µM (inactive)
same,Potency,[4],> 46 µM (inactive)
same,Potency,[5],12.6 µM (active)
same,Potency,[6],inactive
same,outcome,[7],inactive
same,Potency,[8],inactive
same,Potency,[9],inactive
same,Potency,[10],inactive
same,Potency,[11],inactive
same,outcome,[12],inactive
same,Potency,[13],25.1 µM (active)
same,Potency,[14],inactive
same,outcome,[15],inactive
same,outcome,[16],inactive
same,"activity change, negative = inhibition",[17]; at 57.5 µM (top of the series),-21.4% (inactive)
same,max response,[17]; measured here: cell count channel max response,-56.6%
same,max response,[17]; measured here: lipid channel max response,-66.1%
same,Potency,[18],inactive
same,Potency,[19],inactive
